Screening results from PubChem.
A selection: hits, their analogues and other compounds. The true share with any hit is near 4%.
Glioma ERSR ind: qHTS for Inducers of the Endoplasmic Reticulum Stress Response (ERSR) in Human Glioma: qHTS. 0.02% of 420,000 active. U87-MG GRP78 promoter luciferase reporter, 16 h. Potency, µM, for inactives: at the highest dose activation, actives largely listed as activators; active = well fitted activation curve with a large enough effect; also: potency is read from the fitted curve at half-maximal effect; series mostly up to about 76 µM; % of control where 0% means no effect; nearly all actives have a fitted effect of over 35% in size
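ERSR induction read as luciferase luminescence (Bright-Glo, 10 min at room temperature) in stably transfected human U87-MG glioma cells exposed to compounds for 16 h, using GRP78 as sensor.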
TRHR PAM: qHTS for Small Molecule Agonists and Allosteric Enhancers of Human TRH Receptor: Primary Screen for Enhancers | Thyrotropin-releasing hormone receptor (Homo sapiens), P34981 | TRHR cells, fluo-8 calcium fluorescence, EC20 TRH enhancement | enhancement, % at 2 µM | 0.66% of 360,000 active; in the data active = enhancement above about 30%; also: 0% is about no effect
Target sequence (P34981 whole entry, looked up): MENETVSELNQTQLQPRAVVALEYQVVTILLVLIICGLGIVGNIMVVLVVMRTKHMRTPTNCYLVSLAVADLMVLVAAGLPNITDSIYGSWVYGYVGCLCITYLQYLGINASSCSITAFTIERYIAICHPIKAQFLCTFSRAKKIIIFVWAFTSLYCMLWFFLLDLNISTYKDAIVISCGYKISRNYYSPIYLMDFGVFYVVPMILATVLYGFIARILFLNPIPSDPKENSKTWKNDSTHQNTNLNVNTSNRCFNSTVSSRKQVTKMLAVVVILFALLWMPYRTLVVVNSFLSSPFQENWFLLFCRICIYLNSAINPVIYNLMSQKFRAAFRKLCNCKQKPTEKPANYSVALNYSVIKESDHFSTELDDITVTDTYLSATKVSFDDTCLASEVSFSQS
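TRHR-expressing cells loaded with fluo-8 calcium dye were read kinetically (ex 480/em 530) during compound addition, then stimulated with an EC20 of TRH (10 nM final). Enhancement of the Gq-mediated intracellular calcium response was scored.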
D1 antagonist: Antagonist of Human D 1 Dopamine Receptor: qHTS; activity change, negative = inhibition, % at 10 µM; HEK293 TREx D1 cells, calcium flux, dopamine EC80; stronger effect = lower value; 3.2% of 360,000 active; in the data active = activity change below about -30%; also: % is scaled to controls: 0 for no effect and ±100 for the full control effect
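After overnight tetracycline induction at 30 C, force-coupled D1 HEK293 cells took up a no-wash calcium dye at room temperature. Compounds were added and monitored 180 s, and the response to EC80 dopamine was then recorded.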
TRHR ag: qHTS for Small Molecule Agonists and Allosteric Enhancers of Human TRH Receptor: Primary Screen for Agonists; activation, % at 2 µM; 0.18% of 360,000 active; TRHR cells, calcium flux fluo-8, FDSS agonist mode; Thyrotropin-releasing hormone receptor (Homo sapiens), P34981; also: 0% is about no effect
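TRHR-expressing cells loaded with fluo-8 calcium dye; 23 nL library compound pin-transferred, kinetic FDSS fluorescence (Ex 480/Em 530) recorded about 180 s for agonist-induced calcium release, before a 10 nM TRH EC20 addition for potentiator mode.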
D1 ag: Allosteric Agonists of the Human D1 Dopamine Receptor: qHTS. D(1A) dopamine receptor (Homo sapiens), P21728. HEK293 T-REx D1 cells, calcium flux, agonist mode. activation, % at 2 µM. 1% of 360,000 active. AID 504660, 2011; also: 0% is about no effect
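Inducible HEK293 T-REx D1 cells, force-coupled to calcium signalling, were plated at 4000 cells/well with tetracycline and held overnight at 30 C. After no-wash calcium dye loading, compound-evoked calcium rise over 180 s flagged agonists.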
D1 PAM: Potentiators of Human D1 Dopamine Receptor: qHTS; D(1A) dopamine receptor (Homo sapiens), P21728; HEK293 TREx D1 cells, calcium flux, dopamine EC20 potentiation; potentiation, % at 10 µM; 0.036% of 360,000 active; AID 504651, 2011; in the data active = potentiation above about 30%; also: 0% is about no effect
* hit, by the source's call; x = no result given. Rule as the data show it, unless noted: active = activation above about 30%; inactive = the rest.

SMILES	Glioma ERSR ind	TRHR PAM	D1 antagonist	TRHR ag	D1 ag	D1 PAM
CN(C)CCCN(C(=O)COc1ccc(Cl)cc1)c1nc2cc3c(cc2s1)OCO3	-14%	-2	-7	2	24	-3
COc1ccc2c(c1)nc(SCC(=O)c1cccs1)n2C	4%	-9	-36*	-1	0	-4
COc1cccc(NC(=O)C2CCN(S(=O)(=O)c3ccc4c(c3)CC(C)N4C(C)=O)CC2)c1 (configuration not stated)	-4%	1	-4	-1	0	-5
CCOC(=O)CSc1nnc(CNc2cccc(Cl)c2)n1-c1ccccc1	-1%	3	-16	0	17	1
O=C(CCl)c1ccc2c(c1)CCCC2	6%	x	x	x	x	x
CN(C)CCCNC(=O)c1ccc(-c2nc(-c3ccc(Cl)cc3)cs2)cc1	-14%	-13	-59*	0	13	-13
C[C@H](/C=C/[C@H](C)C(C)(C)O)[C@H]1CC[C@H]2/C(=C/C=C3C[C@@H](O)C[C@H](O)C3)CCC[C@]12C	-3%	x	x	x	x	x
CC(=O)N1CCC(N(CCN2CCOCC2)C(=S)Nc2ccc(C)cc2C)CC1	-6%	2	-31*	1	3	-5
CC(C)c1ccc(Cn2cnc3c(cnn3C(C)(C)C)c2=O)cc1	-2%	x	x	x	x	x
COc1ccc(NC(=O)COc2nsnc2N2CCCCC2)cc1	-1%	0	-34*	0	4	0
CCOc1ccccc1NC(=O)COC(=O)Cc1ccc(-c2ccccc2)cc1	-8%	-2	-37*	-1	39*	-5
O=C(c1cc2cc(Cl)ccc2[nH]1)N1CCc2ccccc2C1	1%	6	-57*	0	6	-8
Cc1ccc(C(=O)N2CCN(c3cccc(Cl)c3)CC2)cc1C	3%	4	-32*	0	2	-1
CCCONC(=O)Nc1ccccc1[N+](=O)[O-]	5%	3	-10	-2	0	-6
C/C(=N\NC(=O)c1nnn(-c2nonc2N)c1CN(C)c1ccccc1)c1cccc(O)c1	-4%	28	-39*	-1	16	-15
CCOc1ccc(S(=O)(=O)N2CCCCC2)cc1NC(=O)c1c(CC)noc1C	-3%	3	-2	0	-1	-1
O=C(N/N=C\C=C\c1ccc2c(c1)OCO2)c1cccnc1	0%	-2	-39*	0	2	-7
O=C(N/N=C/c1c(O)ccc2ccccc12)c1cccnc1	-3%	8	6	36*	42*	5
Cc1cc(C)cc(NS(=O)(=O)c2coc(C(N)=O)c2)c1	-4%	4	-7	0	4	-6
CN(C)c1ccc(C(=O)/C=C/c2cccnc2)cc1	-1%	4	2	-1	3	-12
COc1cc(CN2CCNC(=O)C2CC(=O)NCCCC2CCCC2)cc(OC)c1 (configuration not stated)	0%	-5	11	0	0	-3
Cc1ccc(S(=O)(=O)N[C@H]2COC(=O)[C@H](C)COC(=O)[C@H](C)NC(=O)C/C=C\[C@H]2C)cc1	-4%	x	x	x	x	x
O=C(COc1ccc2c3c(c(=O)oc2c1)CCCC3)NCCN1CCOCC1	3%	13	-12	0	2	-3
COc1ccc(OC)c2sc(NC(=O)c3ccc(S(=O)(=O)N4CCCC4)cc3)nc12	-5%	2	-9	0	2	-3
O=C1/C(=C/c2ccccc2)SC(=S)N1C1CCS(=O)(=O)C1 (configuration not stated)	-3%	-2	-46*	0	10	-11
